Shown are actives, neighbours in structure and some others; about 4.1% of the full set was active somewhere.
MEKK2mut PB1 HTS – signal of MEK5 binding to mutant human MEKK2 PB1 domain; bead flow cytometry, Alexa488-MEK5 binding to MEKK2 mutant; percent response, % at 10 µM; 0.35% of 290,000 active; AID 1530; in the data active = percent response above about 24%, passing the limit was not always enough
MEKK3 PB1 HTS – modulators (inhibitors or enhancers) of MEK5 binding to human MEKK3 PB1 domain; binding response (% of control), % at 10 µM; 1.4% of 290,000 active; bead-based flow cytometry, Alexa488-MEK5 binding to MEKK3; actives lie on both sides; 0 = blocked by unlabeled MEK5, 100 = vehicle;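 active = binding response more than 3 SD above or below the average of its plate-row segment, actives on both sides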;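 note: Alexa488 bead fluorescence after subtracting the streptavidin-only scavenger bead signal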
MEKK2 WT-MEK5 – raises or lowers MEK5 binding to wildtype human MEKK2 PB1 domain; Q9Y2U5; AID 1531; 1.1% of 290,000 active; bead flow cytometry, Alexa488-MEK5 binding to MEKK2 WT; actives lie on both sides; binding response (% of control), % at 10 µM; in the data active = binding response below about 67% or above about 130%
SUMO Mot1 rescue – SUMOylation pathway inhibition by Mot1-301 growth rescue | S. cerevisiae Mot1-301 growth rescue, ATP luminescence, 38.5C; percent above DMSO median, 100 means doubled | growth rescue, % at 18.8 µM | 1% of 320,000 active;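 active = every valid replicate shows activation above 250% relative to neutral control wells; inactive = the rest, any valid replicate at or below 250%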
CHT allo act – allosterically activates the human high affinity choline transporter; CHT-expressing cells, membrane potential dye, choline EC20; hits give high values; LV-AA mutant CHT in HEK293 cells; B-score at 10 µM; 0.49% of 310,000 active; Q9GZV3;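 active = initial fluorescence not abnormally high and integrated response B-score, plate-corrected, over 3 SD above library mean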
Target sequence (Q9GZV3 whole entry, looked up): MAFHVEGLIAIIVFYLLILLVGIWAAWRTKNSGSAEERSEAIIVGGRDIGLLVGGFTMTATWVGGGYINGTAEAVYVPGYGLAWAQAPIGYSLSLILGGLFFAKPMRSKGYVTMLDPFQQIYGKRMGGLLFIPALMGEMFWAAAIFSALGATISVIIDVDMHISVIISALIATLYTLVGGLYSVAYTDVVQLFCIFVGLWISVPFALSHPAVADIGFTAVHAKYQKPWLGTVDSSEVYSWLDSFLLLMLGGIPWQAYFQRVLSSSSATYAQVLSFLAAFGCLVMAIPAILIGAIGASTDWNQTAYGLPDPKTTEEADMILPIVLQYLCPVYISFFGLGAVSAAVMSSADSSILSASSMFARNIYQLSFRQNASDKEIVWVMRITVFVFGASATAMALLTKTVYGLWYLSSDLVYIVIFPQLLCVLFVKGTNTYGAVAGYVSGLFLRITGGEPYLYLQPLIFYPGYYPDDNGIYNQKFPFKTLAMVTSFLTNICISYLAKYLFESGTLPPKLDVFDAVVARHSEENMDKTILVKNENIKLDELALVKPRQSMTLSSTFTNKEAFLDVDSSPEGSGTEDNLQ
CHT inh – human CHT choline transport inhibition; CHT-expressing cells, membrane potential dye, choline response; hits give low values; B-score at 10 µM; 0.86% of 310,000 active; AID 488975;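 active = B-score over 3 SD under the library average, and starting fluorescence ratio not unusually high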;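 note: choline stimulus applied at its EC90 after an EC20 pre-addition; B-score computed on integrated fluorescence ratio after choline addition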
MEKK2wt confirm – raises or lowers MEK5 binding to wildtype human MEKK2, retest | shares compounds with MEKK3 PB1 HTS | bead flow cytometry, Alexa488-MEK5 binding to MEKK2 WT; actives lie on both sides | binding response (% of control), % at 10 µM | 2.4% of 5,900 active; in the data active = binding response below about 16% or above about 210%; inactive = in between
MEKK2mut-MEK5 – signal of MEK5 binding to mutant human MEKK2, retest. shares compounds with MEKK3 PB1 HTS. bead flow cytometry, Alexa488-MEK5 binding to MEKK2 mutant. percent response, % at 10 µM. 2% of 5,900 active; in the data active = percent response mostly above about 71%, no sharp cut-off; inactive = mostly below about 38%;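 note: higher means compound restores mutant binding toward wildtype level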
MEKK3-MEK5 inh – confirmation of inhibitors of MEK5 binding to human MEKK3; shares compounds with MEKK3 PB1 HTS; bead flow cytometry, Alexa488-MEK5 binding to MEKK3; hits give low values; binding response (% of control), % at 10 µM; 1.8% of 5,900 active; AID 1894;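 active = binding response below 72% of control, or above a set upper limit, though filed actives all read lower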;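 note: lower values mean stronger disruption of MEK5 binding to MEKK3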
Large screens that a line does not name were inactive (follow-up assays come after a bar, where shown); [ ] = another dose, or the depositor's remark.

O=C(Nc1cccc2ncccc12)c1ccc(F)cc1	MEKK3 PB1 HTS 132 | MEKK2wt confirm inactive | MEKK2mut-MEK5 inactive | MEKK3-MEK5 inh inactive
CCCCC(CC)Cn1c(N)c(C#N)c2nc3ccccc3nc21 (centres undefined)	MEKK2mut PB1 HTS 54, MEKK2 WT-MEK5 183 | MEKK2wt confirm inactive | MEKK2mut-MEK5 inactive | MEKK3-MEK5 inh inactive
CCOC(=O)Cc1csc(N/N=C/c2ccccc2)n1	MEKK3 PB1 HTS 154 | MEKK2wt confirm inactive | MEKK2mut-MEK5 inactive | MEKK3-MEK5 inh inactive
CCN1CCN(/C=N/c2nc(C)cs2)CC1	MEKK3 PB1 HTS 2.0[inhibitor], MEKK2 WT-MEK5 -2.0[inhibitor] | MEKK2wt confirm inactive | MEKK2mut-MEK5 inactive | MEKK3-MEK5 inh inactive
COc1cc(NC(=O)c2ccccc2Cl)c2ncccc2c1	MEKK2mut PB1 HTS 26 | MEKK2wt confirm inactive | MEKK2mut-MEK5 inactive | MEKK3-MEK5 inh inactive
O=C(COC(=O)C12CC3CC(CC(Br)(C3)C1)C2)Nc1cccnc1Cl	none
COc1ccc(Cl)cc1NC(=S)NCCCN1CCCC1=O	MEKK3 PB1 HTS 46[inhibitor] (no result: SUMO Mot1 rescue) | MEKK2wt confirm inactive | MEKK2mut-MEK5 inactive | MEKK3-MEK5 inh inactive
COCCCN=C1NN=C(c2cc(C)n(-c3ccccc3)c2C)CS1	none
O=C(/C=C\c1ccc(-c2cccc([N+](=O)[O-])c2)o1)N1CCOCC1	none
COc1ccc(CNCCNC(=O)c2ccco2)c(OC)c1OC	MEKK3 PB1 HTS 127 | MEKK2wt confirm inactive | MEKK2mut-MEK5 inactive | MEKK3-MEK5 inh inactive
CN(C)C(=S)Nc1ccc(Cc2ccncc2)cc1	none
C[C@@H]1CN([C@@H](C)CO)C(=O)c2cc(NC(=O)Nc3ccccc3)ccc2O[C@H]1CN(C)C(=O)Nc1cccc2ccccc12	none (no result: MEKK2mut PB1 HTS, MEKK3 PB1 HTS, MEKK2 WT-MEK5, CHT allo act, CHT inh)
CCOc1cc(CNCCCN2CCOCC2)cc(Cl)c1OCC(=O)NC(C)(C)C	none
CCc1ccc(CCN2C(=O)c3ccccc3C2=O)nc1	MEKK3 PB1 HTS 75[inhibitor] | MEKK2wt confirm inactive | MEKK2mut-MEK5 inactive | MEKK3-MEK5 inh inactive
CN(C(=O)CSc1nnc(-c2ccccc2)c(-c2ccccc2)n1)C1CCS(=O)(=O)C1 (centres undefined)	MEKK3 PB1 HTS 137 | MEKK2wt confirm inactive | MEKK2mut-MEK5 inactive | MEKK3-MEK5 inh inactive
CSc1ccc(-c2sc(Nc3ccccc3)n[n+]2-c2ccc(F)cc2)cc1	MEKK2mut PB1 HTS 28, MEKK2 WT-MEK5 139 | MEKK2wt confirm inactive | MEKK2mut-MEK5 inactive | MEKK3-MEK5 inh inactive
CCOC(=O)C1=C(C)Nc2sc(C(=O)c3ccc(C)cc3)c(N)c2C1c1ccc(C(=O)OC)cc1 (centres undefined)	MEKK3 PB1 HTS 149 | MEKK2wt confirm inactive | MEKK2mut-MEK5 inactive | MEKK3-MEK5 inh inactive
O=[N+]([O-])c1cc(Cl)cc(/C=N/n2cnnc2)c1O	none
COc1ccc2c3c([nH]c2c1)C(C)N(C(C)=O)CC3 (centres undefined)	none
O=C(N/N=C/c1cc2ccccc2[nH]1)c1ccccc1Cl	none
CCCCOc1ccc(CC2CCC(=O)NC2=O)cc1 (centres undefined)	SUMO Mot1 rescue active
O=C(Nc1ccc(Cl)c(C(F)(F)F)c1)c1ccncc1	MEKK3 PB1 HTS 2.0[inhibitor], MEKK2 WT-MEK5 5.0[inhibitor] | MEKK2wt confirm inactive | MEKK2mut-MEK5 inactive | MEKK3-MEK5 inh inactive
CSc1ccc(/C=N/NC(=O)CN2CCN(Cc3ccc(C)cc3)CC2)cc1	none
Cc1c(-c2ccccc2)cnc2c(C)cccc12	none (no result: MEKK2mut PB1 HTS, MEKK3 PB1 HTS, MEKK2 WT-MEK5)
CCC(=O)Oc1ccc(C(=O)Nc2c[nH]c(=O)[nH]c2=O)cc1	MEKK3 PB1 HTS 69[inhibitor] | MEKK2wt confirm inactive | MEKK2mut-MEK5 inactive | MEKK3-MEK5 inh inactive
Cc1c2cnn(CC(=O)NCCCN3CCCCC3C)c(=O)c2c(C)n1Cc1ccccc1 (centres undefined)	MEKK2mut PB1 HTS 28, MEKK2 WT-MEK5 145 | MEKK2wt confirm inactive | MEKK2mut-MEK5 inactive | MEKK3-MEK5 inh inactive
C/C(=N\NC1=NCCN1)c1ccc(N)c([N+](=O)[O-])c1	MEKK3 PB1 HTS 46[inhibitor] | MEKK2wt confirm inactive | MEKK2mut-MEK5 inactive | MEKK3-MEK5 inh inactive
O=C(NCC1CCN(Cc2ccc(F)cc2)CC1)C1CCCN(c2ncnc3c2nc2n3CCCCC2)C1 (centres undefined)	none
CCC(Sc1nc2ncccc2[nH]1)C(=O)NC1CCCC1 (centres undefined)	none
CN(C)c1ccccc1C(=O)N1CCCC(C(=O)c2ccc3ccccc3c2)C1 (centres undefined)	none
Cc1[nH]c2ccc(F)cc2c1CCNC(=O)C1CCCCC1C(=O)OCC(F)(F)F (centres undefined)	MEKK3 PB1 HTS 153 | MEKK2wt confirm inactive | MEKK2mut-MEK5 inactive | MEKK3-MEK5 inh inactive
Cc1csc(CNc2ncnc3ccc(-c4cccnc4)cc23)c1	none (no result: MEKK2mut PB1 HTS, MEKK3 PB1 HTS, MEKK2 WT-MEK5, CHT allo act, CHT inh)
COc1ccc(N2CC(O)=C(c3nc(-c4ccccc4)cs3)C2=N)cc1	none
COc1cc(CNc2cccc3[nH]c(C(F)(F)F)nc23)cc(OC)c1	MEKK2mut PB1 HTS 24.0, MEKK2 WT-MEK5 149.0 | MEKK2wt confirm inactive | MEKK2mut-MEK5 inactive | MEKK3-MEK5 inh inactive
Cc1cccc(COCC(Cc2ccccc2)N2CCN(C(=O)c3cccc(Cl)c3)CCC2=O)c1 (centres undefined)	none
CCOC(=O)c1cn(CC(=O)Nc2ccc(CC)cc2)nn1	none
Cc1ccc(NS(=O)(=O)c2cc([N+](=O)[O-])ccc2NNC(=S)Nc2cc(C)ccc2C)c(C)c1	none
CC1(C)CC(=O)C(C(c2cccc([N+](=O)[O-])c2)C2C(=O)CC(C)(C)CC2=O)C(=O)C1	none
C[C@@H]1CC=C[C@H]2[C@H]1C(=O)N(Cc1ccccc1)[C@H]2c1ccc(F)c(-c2ccc(N(C)C)cc2)c1	MEKK3 PB1 HTS 66[inhibitor], MEKK2 WT-MEK5 54[inhibitor] | MEKK2wt confirm inactive | MEKK2mut-MEK5 inactive | MEKK3-MEK5 inh inactive
CSCCC(=O)N(C)CC1CCCN(CCc2cccc(C(F)(F)F)c2)C1 (centres undefined)	none
Cc1ccccc1C(=O)Nc1c(C(=O)N2CCN(C)CC2)cnn1-c1ccccc1	none
